Reference: PubChem BioAssay (Tox21)
Inconclusive results are not listed. Activity calls are given as the source filed them. Unless noted, calls follow the shape of the full dose curve.

Experiments:
[1] = Nuclear factor erythroid 2-related factor 2/antioxidant responsive element (Nrf2/ARE) small molecule agonists: qHTS cell viability counter screen in human keratinocytes (AID 1919968; active = well fitted curve in the direction sought with a large enough effect in the repeat runs; an effect the other way counts as inactive or inconclusive; also: nearly all actives have a fitted effect of over 55% in size)
Method in brief: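 Seed 1,500 KeratinoSens cells per well, then incubate 5 h at 37 C/5% CO2. Add compounds in DMSO and incubate 23 h. Add CellTiter-Fluor, wait 1 h and read fluorescence.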

[2] = molecular target: Gonadotropin-releasing hormone receptor (Homo sapiens) (UniProt P30968); assay: Human gonadotropin-releasing hormone receptor (GnRHR) small molecule agonists, calcium flux assay in GnRHR-HEK293 cells (AID 1920063); also: nearly all actives have a fitted effect of over 35% in size
Method in brief: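 Cells: HEK293 stably expressing human GnRHR. Steps: overnight (18 h) culture, 1 h calcium dye loading at 37 C, compound addition, kinetic fluorescence read at 480/540 nm. Each compound tested at 15 concentrations in triplicate.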

[3] = G protein-coupled receptor (GPCR) small molecule agonists, calcium flux assay: HEK293 wild type cell line counter screen (AID 1920065)
Method in brief: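 Counter-screen of the Tox21 10K library for non-specific calcium release: dye-loaded cells received compounds in DMSO and were monitored by kinetic fluorescence (480/540 nm, 3 min). Fifteen concentrations, run in triplicate.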

[4] = p53 small molecule agonists, cell-based qHTS assay with human liver microsomes (AID 1963577);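 also: p53 response element beta-lactamase reporter cells with liver microsomes plus NADPH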
Method in brief: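 In this qHTS, p53 response-element beta-lactamase cells receive test compound together with a microsome/NADPH activating system (0.5 mg/mL final each) and are incubated 16 h at 37 C before LiveBLAzer fluorescence detection.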

[5] = p53 small molecule agonists, cell-based qHTS assay with rat liver microsomes (AID 1963578)
Method in brief: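 Agonist mode in p53RE-bla reporter cells, with compounds co-incubated 16 h at 37 C alongside 0.5 mg/mL rat liver microsomes and 0.5 mg/mL NADPH (final), followed by a 2 h LiveBLAzer detection step.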

[6] = p53 small molecule agonists, cell-based qHTS assay with human liver microsomes: qHTS cell viability counter screen (AID 1963579); also: nearly all actives have a fitted effect of over 45% in size
Method in brief: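 Metabolically activated exposure: compounds, human liver microsomes and NADPH (0.5 mg/mL final apiece) were added to p53RE-bla cells seeded 5 h earlier, left 16 h at 37 C, and then assessed for viability by CellTiter-Glo luminescence.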

[7] = p53 small molecule agonists, cell-based qHTS assay with rat liver microsomes: qHTS cell viability counter screen (AID 1963580); also: nearly all actives have a fitted effect of over 45% in size
Method in brief: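 Viability is assessed in parallel with the p53 reporter read: HCT-116 p53RE-bla cells receive compounds plus rat microsomes and NADPH (0.5 mg/mL final apiece), incubate 16 h at 37 C, and then CellTiter-Glo luminescence is recorded.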

[8] = p53 small molecule agonists, cell-based qHTS assay (AID 1963582; active = well fitted activation curve with a large enough effect in the signal ratio in the repeat runs, not every such curve was filed as active; the % refers to the signal ratio)
Method in brief: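 Quantitative HTS in p53RE-bla cells: after a 5 h settling period, compounds delivered in DMSO were left on cells for 16 h at 37 C, and reporter induction was measured as fluorescence following 2 h substrate loading.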

[9] = molecular target: 5-hydroxytryptamine receptor 2A (Homo sapiens) (UniProt P28223); assay: 5-hydroxytryptamine receptor 2A (HTR2A) small molecule antagonists, cell-based qHTS assay (AID 1963586); also: nearly all actives have a fitted effect of over 45% in size
Method in brief: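 Antagonist-mode intracellular calcium assay: DOI (4 nM) added after 5 min compound pre-incubation at room temperature to dye-loaded HTR2A-CHO cells. Fluorescence followed for 3 min, sampled every second.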

[10] = molecular target: 5-hydroxytryptamine receptor 2A (Homo sapiens) (UniProt P28223); assay: 5-hydroxytryptamine receptor 2A (HTR2A) small molecule agonists, cell-based qHTS assay (AID 1963587); also: nearly all actives have a fitted effect of over 30% in size
Method in brief: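 CHO cells stably expressing human HTR2A, plated 18 h, loaded with calcium dye 1 h at 37 C. Agonist mode: compounds added and intracellular calcium fluorescence recorded kinetically for 2 min at 1 sec intervals.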

[11] = molecular target: Muscarinic acetylcholine receptor M1 (Homo sapiens) (UniProt P11229); assay: Cholinergic receptor muscarinic 1 (CHRM1) small molecule antagonists, cell-based qHTS assay (AID 1963588); also: nearly all actives have a fitted effect of over 40% in size
Method in brief: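 CHRM1-CHO calcium-flux assay, antagonist mode. Cells were seeded 18 h, dye-loaded 1 h at 37 C and given compound for 5 min at RT, then acetylcholine was added at 50nM. FDSS fluorescence was read 3 min; 15 concentrations, three runs.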

[12] = molecular target: Muscarinic acetylcholine receptor M1 (Homo sapiens) (UniProt P11229); assay: Cholinergic receptor muscarinic 1 (CHRM1) small molecule agonists, cell-based qHTS assay (AID 1963589); also: nearly all actives have a fitted effect of over 35% in size
Method in brief: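 Agonist-mode qHTS in CHO cells stably carrying human muscarinic M1. Intracellular calcium is tracked by fluorescence every second after compound transfer; each compound runs at 15 concentrations in three independent runs.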

[13] = molecular target: Beta-2 adrenergic receptor (Homo sapiens) (UniProt P07550); assay: Adrenergic beta2 receptor (ADRB2) small molecule antagonists, cell-based qHTS assay (AID 1963592); also: series mostly up to about 92 µM; nearly all actives have a fitted effect of over 50% in size
Method in brief: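 Cells (CHO, stable ADRB2 overexpression) incubated 18-20hr at 37C; compounds added from DMSO; agonist mix (1nM isoproterenol, 100uM IBMX, 25uM Ro-20-1724) added; 0.5hr RT; d2-cAMP and anti-cAMP-cryptate added; 1hr RT; 665/615 nm read.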

[14] = molecular target: Beta-2 adrenergic receptor (Homo sapiens) (UniProt P07550); assay: Adrenergic beta2 receptor (ADRB2) small molecule agonists, cell-based qHTS assay (AID 1963593);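 also: CHO cells stably overexpressing human ADRB2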
Method in brief: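 CHO cells stably over-expressing ADRB2 were plated overnight at 37C, then dosed with compounds plus a stimulation mix containing 100uM IBMX and 25uM Ro-20-1724 for 0.5hr at room temperature. cAMP was measured by HTRF competition, 1hr.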

[15] = molecular target: D(2) dopamine receptor (Homo sapiens) (UniProt P14416); assay: Dopamine D2 receptor (DRD2) small molecule agonists, cell-based qHTS assay (AID 1963594); also: nearly all actives have a fitted effect of over 35% in size
Method in brief: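 HEK293 cells stably expressing human DRD2, pre-treated with PDE inhibitor Ro20-1724 (0.1 mM final) and compound 10 min at room temperature, then stimulated with NKH477 (200nM […]) for 30 min. cAMP read by HTRF (665/620 nm).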

[16] = molecular target: D(2) dopamine receptor (Homo sapiens) (UniProt P14416); assay: Dopamine D2 receptor (DRD2) small molecule antagonists, cell-based qHTS assay (AID 1963595; active = well fitted inhibition curve with a large enough effect in the signal ratio in the repeat runs, with a control signal flat; the % refers to the signal ratio)
Method in brief: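 Stable D2 receptor HEK293 line, 24 h after seeding. Compound preincubated 10 min, then quinpirole (12 nM) with forskolin analogue NKH477 (200 nM), 30 min, room temperature. Detection by time-resolved FRET of cAMP.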

[17] = p53 small molecule agonists, cell-based qHTS assay: qHTS cell viability counter screen (AID 1963581); also: nearly all actives have a fitted effect of over 45% in size
Method in brief: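 Cells: HCT-116 with p53 response element-driven beta-lactamase. Treatment: 16 h, 37 C, compounds in DMSO. Read: CellTiter-Glo luminescence after 30 min RT.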

[18] = cAMP Responsive Elements (CRE) small molecule agonists, cell-based qHTS assay (AID 1963590)
Method in brief: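 Agonist mode qHTS in CRE-bla HEK 293T cells: compounds dosed from DMSO for 3 h at 37 C/5% CO2, followed by LiveBLAzer B/G FRET substrate for 2 h at room temperature.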

[19] = cAMP Responsive Elements (CRE) small molecule antagonists, cell-based qHTS assay (AID 1963591; active = well fitted inhibition curve with a large enough effect in the signal ratio in the repeat runs, not every such curve was filed as active; the % refers to the signal ratio)
Method in brief: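 Antagonist mode: test compounds are co-incubated with the adenylyl cyclase activator NKH477 (0.25 uM final) on CRE-bla HEK293T cells for 3 h at 37 °C, followed by LiveBLAzer substrate loading.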

[20] = molecular target: KiSS-1 receptor (Homo sapiens) (UniProt Q969F8); assay: Human kisspeptin (KISS1R) small molecule agonists, calcium flux assay in KISS1R-HEK293 cells (AID 1920064; active = well fitted curve in the direction sought with a large enough effect in the repeat runs; an effect the other way counts as inactive or inconclusive)
Method in brief: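 Cells plated and incubated 18 h; dye added, 1 h at 37 C; compounds in DMSO pinned in; signal read at 480/540 nm every second for 3 min. Each compound tested at 15 concentrations in triplicate.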

Measured: Potency

Chain of Muscarinic acetylcholine receptor M1 (Homo sapiens) (P11229 whole entry, looked up): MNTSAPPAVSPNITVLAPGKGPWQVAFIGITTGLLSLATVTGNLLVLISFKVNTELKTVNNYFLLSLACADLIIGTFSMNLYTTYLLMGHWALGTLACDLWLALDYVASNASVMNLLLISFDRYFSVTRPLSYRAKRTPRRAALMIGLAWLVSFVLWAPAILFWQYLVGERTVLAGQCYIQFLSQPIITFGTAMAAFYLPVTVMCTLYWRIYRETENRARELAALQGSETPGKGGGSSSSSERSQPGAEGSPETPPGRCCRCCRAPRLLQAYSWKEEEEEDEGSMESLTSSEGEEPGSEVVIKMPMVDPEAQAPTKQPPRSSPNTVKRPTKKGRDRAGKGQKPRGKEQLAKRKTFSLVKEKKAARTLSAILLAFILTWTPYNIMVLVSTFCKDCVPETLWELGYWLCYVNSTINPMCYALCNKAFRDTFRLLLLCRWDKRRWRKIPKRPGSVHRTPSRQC
Chain of D(2) dopamine receptor (Homo sapiens) (P14416 whole entry, looked up): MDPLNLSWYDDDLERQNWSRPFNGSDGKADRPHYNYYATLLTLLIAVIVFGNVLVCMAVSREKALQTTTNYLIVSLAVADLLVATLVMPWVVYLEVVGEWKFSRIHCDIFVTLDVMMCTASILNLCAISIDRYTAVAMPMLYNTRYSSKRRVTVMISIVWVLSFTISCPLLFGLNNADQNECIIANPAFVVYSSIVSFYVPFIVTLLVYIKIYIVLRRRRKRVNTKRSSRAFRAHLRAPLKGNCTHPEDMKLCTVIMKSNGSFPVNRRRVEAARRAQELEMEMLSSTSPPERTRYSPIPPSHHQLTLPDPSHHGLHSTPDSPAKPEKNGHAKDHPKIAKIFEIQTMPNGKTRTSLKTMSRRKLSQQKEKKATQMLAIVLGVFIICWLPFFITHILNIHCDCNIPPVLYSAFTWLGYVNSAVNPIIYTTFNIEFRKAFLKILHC
Chain of Gonadotropin-releasing hormone receptor (Homo sapiens) (P30968 whole entry, looked up): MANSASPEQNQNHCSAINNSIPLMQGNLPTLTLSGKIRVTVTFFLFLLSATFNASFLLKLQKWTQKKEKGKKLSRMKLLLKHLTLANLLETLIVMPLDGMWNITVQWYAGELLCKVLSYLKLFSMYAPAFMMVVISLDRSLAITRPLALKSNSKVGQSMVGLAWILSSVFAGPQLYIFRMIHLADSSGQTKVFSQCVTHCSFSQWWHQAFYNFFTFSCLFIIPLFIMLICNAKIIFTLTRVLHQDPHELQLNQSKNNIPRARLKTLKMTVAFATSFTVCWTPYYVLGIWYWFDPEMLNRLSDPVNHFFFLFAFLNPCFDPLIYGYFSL
Chain of 5-hydroxytryptamine receptor 2A (Homo sapiens) (P28223 whole entry, looked up): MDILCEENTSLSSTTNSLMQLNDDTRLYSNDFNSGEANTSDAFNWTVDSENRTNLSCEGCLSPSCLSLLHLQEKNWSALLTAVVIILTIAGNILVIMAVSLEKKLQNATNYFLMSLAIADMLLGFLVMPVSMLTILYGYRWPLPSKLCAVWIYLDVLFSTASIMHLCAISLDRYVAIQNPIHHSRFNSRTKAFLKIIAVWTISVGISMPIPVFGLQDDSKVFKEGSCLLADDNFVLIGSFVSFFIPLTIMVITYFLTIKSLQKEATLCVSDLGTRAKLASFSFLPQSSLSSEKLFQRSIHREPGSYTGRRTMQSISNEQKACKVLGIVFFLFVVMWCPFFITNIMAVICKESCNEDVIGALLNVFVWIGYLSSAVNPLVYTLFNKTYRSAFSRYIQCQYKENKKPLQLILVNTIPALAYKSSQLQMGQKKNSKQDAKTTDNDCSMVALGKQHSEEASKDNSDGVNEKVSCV
Chain of KiSS-1 receptor (Homo sapiens) (Q969F8 whole entry, looked up): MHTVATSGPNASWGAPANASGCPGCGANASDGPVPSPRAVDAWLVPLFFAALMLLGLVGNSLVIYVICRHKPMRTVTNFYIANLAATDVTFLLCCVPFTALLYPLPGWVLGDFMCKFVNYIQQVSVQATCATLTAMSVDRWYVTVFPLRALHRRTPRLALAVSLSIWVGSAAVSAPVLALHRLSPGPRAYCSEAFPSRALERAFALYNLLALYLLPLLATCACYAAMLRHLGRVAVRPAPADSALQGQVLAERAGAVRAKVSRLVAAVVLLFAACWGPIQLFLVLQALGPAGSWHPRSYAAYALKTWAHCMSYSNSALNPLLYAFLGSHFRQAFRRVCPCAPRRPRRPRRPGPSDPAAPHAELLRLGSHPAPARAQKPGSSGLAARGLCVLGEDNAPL
Chain of Beta-2 adrenergic receptor (Homo sapiens) (P07550 whole entry, looked up): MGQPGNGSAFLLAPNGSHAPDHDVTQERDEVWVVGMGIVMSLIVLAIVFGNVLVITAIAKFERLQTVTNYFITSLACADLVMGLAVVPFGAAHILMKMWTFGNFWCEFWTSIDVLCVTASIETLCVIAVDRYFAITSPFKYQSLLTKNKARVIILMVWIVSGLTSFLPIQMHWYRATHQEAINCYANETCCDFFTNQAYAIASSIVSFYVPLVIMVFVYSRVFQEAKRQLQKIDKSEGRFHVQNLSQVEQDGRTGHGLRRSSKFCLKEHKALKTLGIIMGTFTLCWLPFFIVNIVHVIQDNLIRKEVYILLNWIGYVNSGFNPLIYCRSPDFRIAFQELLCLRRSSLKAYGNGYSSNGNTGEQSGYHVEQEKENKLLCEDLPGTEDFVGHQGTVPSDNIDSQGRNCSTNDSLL

C[C@@H]1CC2=CC(=O)CC[C@@H]2[C@H]2CC[C@@]3(C)[C@@H](CC[C@]3(C)O)[C@@H]21
not listed: [17] | [18] | [19] | [20]
inactive: all other assays above

CC(C)CC(C)N (centres undefined)
not listed: [6] | [9] | [13] | [14] | [20]
inactive: all other assays above

COc1ccc(/C(=C/C(=O)N2CCOCC2)c2ccc(Cl)cc2)cc1OC
not listed: [2] | [4] | [9] | [18] | [19]
inactive: all other assays above

CN1C(=O)COc2c(C(=O)NC3CN4CCC3CC4)cc(Cl)cc21 (centres undefined)
inactive: [1] | [20] | [6] | [7] | [17] | [18] | [19] | [13] | [15] | [16]

CC(=O)[O-].[Tl+]
not listed: [2] | [4] | [5] | [8] | [14] | [17] | [19]
inactive: all other assays above

Nc1ccc(Sc2ccc(N)cc2)cc1
not listed: [2] | [4] | [5] | [8] | [14] | [15]
inactive: all other assays above

CCOP(=S)(OCC)OC(Cl)C(Cl)(Cl)Cl (centres undefined)
not listed: [4] | [5] | [14] | [20]
inactive: all other assays above
